Screening results (PubChem BioAssay)
In the library only some 3.8% were active in any assay of this set; here they are far more common.
tim10-1 inh: tim10-1 yeast growth inhibition; S. cerevisiae tim10-1 ts strain growth, BacTiter-Glo, 24 h; inhibition, % at 20 µM; hit rate 2.2% among 330,000; AID 463190;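 active = inhibition of at least 40%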;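 also: mutant grown at 25 °C; 0% = DMSO wells with yeast and 100% = wells holding no yeast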
Yeast superoxide: lowers age-related superoxide in aged yeast cells; S. cerevisiae aged cells, superoxide DHE fluorescence; hits give low values; superoxide response (% of plate mean), % at 10 µM; hit rate 0.18% among 330,000; AID 2690;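 active = superoxide response under a set limit, about three screen SD below normal, cut at about 65% in these data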;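 also: yeast aged for seven days with compound at 30 °C before DHE staining; 100% = average MFI of all compound-treated wells on the plate with controls excluded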
TIM10 inh: inhibits growth of TIM10 yeast strain; inhibition, % at 10 µM; hit rate 1.4% among 330,000; AID 463195; S. cerevisiae TIM10 strain growth, BacTiter-Glo luminescence, 24 h;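 active = inhibition of 40% or more at the single tested concentration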;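 also: wild-type TIM10 isogenic control strain grown at permissive 25 °C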
NALP3 yeast inh: NALP3 inhibition in yeast; Yeast reconstituted NLRP3/ASC/caspase-1, beta-gal luminescence, 24 h; inhibition, % at 10 µM; hit rate 0.39% among 330,000; AID 2825;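 active = inhibition of 50% or more; inactive = inhibition below 50%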;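 also: plate controls were induced DMSO wells for no effect and uninduced yeast grown without galactose for full effect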
tim23-1 inh: tim23-1 yeast growth inhibition | S. cerevisiae tim23-1 growth, BacTiter-Glo luminescence, 24 h | hit rate 1.3% among 330,000 | AID 463212 | inhibition, % at 20 µM;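 active = growth inhibition of the mutant yeast at or above 50%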;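 also: temperature-sensitive mutant grown at 25 °C; plate controls were DMSO-treated mutant yeast for no effect and medium wells lacking yeast for full effect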
NALP3 yeast conf: NALP3 inhibition confirmation in yeast; shares compounds with NALP3 yeast inh; yeast expressing human NALP3, luminescence; inhibition, % at 10 µM; hit rate 81% among 1,300; AID 435006; in the data active = inhibition above about 48%
Casp1-ASC yeast: counter-screen for NALP3 inhibitors: yeast caspase-1-ASC. shares compounds with NALP3 yeast inh. yeast expressing Caspase-1-ASC, luminescence counter screen. inhibition, % at 10 µM. hit rate 66% among 1,000. AID 488784
NALP3 yeast rt: confirmation retest of NALP3 inhibitors in yeast | inhibition, % at 10 µM | AID 488794 | yeast expressing human NALP3, luminescence read-out | shares compounds with NALP3 yeast inh | hit rate 53% among 1,000
tim10-1 confirm: tim10-1 yeast growth inhibition, confirmed. shares compounds with tim10-1 inh. S. cerevisiae tim10-1 ts strain growth, BacTiter-Glo, 24 h. inhibition, % at 20 µM. hit rate 56% among 7,400. AID 463213;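 active = inhibition of yeast growth at or above a set limit in either of two repeat tests at 20 µM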;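 also: tim10-1 mutant grown at permissive 25 °C to find synthetic lethal compounds; 0% = DMSO yeast wells and 100% = medium wells without yeast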
* marks the source's active call; other numbers are inactive results; i = inactive; . = no result given; ! = not active in a repeat. Rule as the data show it, unless noted: active = inhibition above about 50%; inactive = the rest.

SMILES	tim10-1 inh	Yeast superoxide	TIM10 inh	NALP3 yeast inh	tim23-1 inh	NALP3 yeast conf	Casp1-ASC yeast	NALP3 yeast rt	others
CC12CC3(C)CC(C)(C1)CC(NC(=O)N1CCCC1)(C2)C3	36	88	38	94*	47	49*	98*	99*
C/C(=N\NC(=S)NCCc1ccccc1)c1ccc(Cl)cc1Cl	22	104	31	58*	34	39	77*	58*
Cc1ccc(CNC(=O)Cc2csc(Nc3nc(=S)[nH]c4ccccc34)n2)cc1	40	108	4	25	4	.	.	.	tim10-1 confirm=26
Cc1cccc(NCc2ccc(N(C)C)cc2)n1	14	89	3	20	10	.	.	.
CSc1nc(-c2ccc(C)cc2)nc(N)c1C#N	-6	104	10	-9	9	.	.	.
Cc1nc(C(=O)NCCC(C)C)sc1C1(C)CC(c2ccccc2)=NO1 (stereo unspecified)	-20	101	-31	35	-1	.	.	.
Cc1cccc(NCc2cc(Cl)ccc2O)n1	1	95	-5	51*	16	46	47	42
CN1CCN(c2ccccc2NC(=O)c2cc3c(s2)-c2ccccc2OC3)CC1	27	91	39	71*	13	76*	82*	76*
CCCCCCN[C@H]1CCC2C3CC=C4C[C@@H](O)CC[C@]4(C)C3CC[C@@]21C (stereo partly specified)	19	80	-37	62*	18	66*	.	.
COc1ccc(Sc2nnc(Cc3ccccc3)c3ccccc23)cc1	31	99	28	9	23	.	.	.
CCNC(=S)N/N=C/c1ccc(OCCOc2ccccc2C)cc1	8	114	5	7	-26	.	.	.
NC(=NCCCCCCN=C(N)/N=C(\N)Nc1ccc(Cl)cc1)/N=C(\N)Nc1ccc(Cl)cc1	66*	103	-229	69*	23	74*	61*	52*	tim10-1 confirm=41*!
NCCNC(=O)c1c(O)c2cccc3c2n(c1=O)CCC3	-14	93	33	61*	41	75*	51*	46
COc1ccccc1NC(=O)Nc1ccc(C)cn1	0	95	-16	61*	25	76*	68*	65*
O=[N+]([O-])c1ccc(Cl)cc1Sc1nc2ccccc2o1	13	97	20	-12	24	.	.	.
Cc1ccc(C(=O)NC(=S)NNC(=O)c2ccccc2O)cc1	6	89	24	53*	14	56*	35	17
COc1cc(C(c2nnnn2C2CCCC2)N2CCN(C(=O)c3ccco3)CC2)cc(OC)c1OC (stereo unspecified)	3	93	8	12	19	.	.	.
O=C(Nc1cccc(Cl)c1)c1cc(-c2ccco2)on1	-84	99	9	59*	19	74*	63*	48
Cc1nc2sc3c(=O)[nH]nnc3c2c(C)c1Br	42*	79	8	14	43	.	.	.	tim10-1 confirm=31
CN(C)c1cc2c(c(N(C)C)c1)C(=O)c1ccccc1C2=O	44*	143	17	52*	24	48	51*	50	tim10-1 confirm=34*
Cc1cc2nc(/C(C#N)=C\c3ccc(-c4ccccc4C(=O)O)o3)[nH]c2cc1C	46*	97	10	-1	30	.	.	.	tim10-1 confirm=39*
O=C(O)c1cc(S(=O)(=O)NCC2COc3ccccc3O2)ccc1Cl (stereo unspecified)	-20	105	6	7	-9	.	.	.
CCOC(=O)C1CCCN(C2=NC(=O)/C(=C/c3ccc(N(C)C)cc3)S2)C1 (stereo unspecified)	27	92	18	17	36	.	.	.
O=c1oc2ccccc2cc1-c1ccc(O)cc1	-7	90	8	52*	31	49	.	.
CC(C)C(=O)N[C@H]1CCC2C3CC=C4C[C@@H](O)CC[C@]4(C)C3CC[C@@]21C (stereo partly specified)	11	109	2	25	20	.	.	.
SMILES	tim10-1 inh	Yeast superoxide	TIM10 inh	NALP3 yeast inh	tim23-1 inh	NALP3 yeast conf	Casp1-ASC yeast	NALP3 yeast rt	others
CCOC(=O)Cc1csc(NC(=O)c2cccc(Cl)c2)n1	-35	i	-13	64*	20	60*	68*	54*
CCOc1cccc(C(=O)NC(=S)Nc2ccc3c(c2)OCCO3)c1	23	121	26	22	35	.	.	.
C/C(=N/NC(=O)c1cc(-c2cccc([N+](=O)[O-])c2)n[nH]1)c1ccc(Cl)cc1	.	100	.	.	.	.	.	.
CCOC(=O)N1CCN(C(=S)NC(=O)c2cc(Br)ccc2Cl)CC1	25	94	19	11	23	.	.	.
O=C(Nc1ccccc1)C(=O)c1c[nH]c2ccccc12	-27	96	-21	58*	-4	75*	42	50
O=C(NNC(=O)c1c(O)c2ccccc2[nH]c1=O)c1ccccc1Br	-23	85	20	57*	33	72*	47	47
O=C(NCCc1ccccc1)c1ccc(CS(=O)(=O)Cc2ccc(F)cc2)o1	14	106	2	8	6	.	.	.
N#Cc1ncc(Cc2ccccc2)nc1C#N	41*	100	0	27	28	.	.	.	tim10-1 confirm=38*
COc1cc(-c2nc3ccccn3c2/N=C/c2cc(OC)c(O)cc2Cl)ccc1O	29	101	18	-105	29	-19	.	.
CCOc1cc(C(=S)N2CCOCC2)ccc1OS(=O)(=O)c1ccccc1[N+](=O)[O-]	15	105	30	7	29	.	.	.
Cc1cc(N=Nc2ccccc2C(=O)O)c(C)c(C)c1O	-90	72	-98	29	-19	.	.	.
Cc1nn(CC(=O)N/N=C/c2ccc3c(c2)OCO3)c(C)c1Br	12	95	15	12	7	.	.	.
Cc1ccccc1CSCC(=O)N1CCN(c2ccccc2)CC1	44*	115	10	-9	27	.	.	.	tim10-1 confirm=23
COc1ccc(Cl)cc1C(=O)Nc1nc2ccccc2[nH]1	-23	92	22	72*	31	78*	77*	72*
O=C1C(CCCNC(=S)NCc2ccccc2)NC(=S)N1Cc1ccccc1 (stereo unspecified)	12	95	9	13	-6	.	.	.
COc1ccc(NC(=O)CSc2nnc(-c3ccc(C)cc3)n2N)cc1	-6	86	-9	-4	-9	.	.	.
CC(C)Sc1nc(C(F)(F)F)cc(=O)n1-c1ccccc1	27	109	22	-3	36	.	.	.
CC(=O)N1N=C(c2ccc(C)c([N+](=O)[O-])c2)OC1(C)C	4	85	17	53*	15	49*	75*	57*
